Measured values: PubChem BioAssay (Tox21)
Records with an inconclusive call do not appear. Values without a mark were called inactive. Active and inactive are the calls of the source. Calls come from the whole dose curve; as a rule, active = well fitted curve in the direction sought with a large enough effect in the repeat runs; inconclusive = weak or mixed curves; inactive = no such curve, though single readings can be large; an effect the other way counts as inactive or inconclusive.
% is set by controls: 0 for no effect and ±100 for the full control effect.
Note: nearly all actives have a fitted effect of over 50% in size.

The molecules below were run against Cytochrome P450 2C9 (Homo sapiens) (UniProt P11712) (assay: Cytochrome P450 Family 2 Subfamily C Member 9 (CYP2C9) small molecule antagonists: luciferase reporter qHTS assay (AID 1671198; note: potency is the fitted concentration of half-maximal effect)). Conditions: P450-Glo CYP2C9 enzyme assay, luciferin luminescence; series mostly up to 115 µM; activity change, negative = inhibition: at the top concentration.
Chain of Cytochrome P450 2C9 (Homo sapiens) (P11712 whole entry, looked up): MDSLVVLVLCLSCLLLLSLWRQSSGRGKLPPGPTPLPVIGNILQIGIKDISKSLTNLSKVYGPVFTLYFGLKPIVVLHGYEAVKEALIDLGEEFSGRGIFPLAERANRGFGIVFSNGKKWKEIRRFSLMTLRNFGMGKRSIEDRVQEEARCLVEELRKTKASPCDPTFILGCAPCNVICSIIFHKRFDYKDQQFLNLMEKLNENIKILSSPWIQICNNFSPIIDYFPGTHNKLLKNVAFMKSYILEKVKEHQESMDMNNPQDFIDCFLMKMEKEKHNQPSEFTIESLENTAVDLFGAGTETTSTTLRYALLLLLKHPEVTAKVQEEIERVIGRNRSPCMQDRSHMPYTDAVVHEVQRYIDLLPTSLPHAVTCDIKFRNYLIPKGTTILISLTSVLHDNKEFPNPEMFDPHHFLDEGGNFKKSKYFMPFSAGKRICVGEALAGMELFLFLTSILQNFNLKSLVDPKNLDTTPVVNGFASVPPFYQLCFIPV
Summary of the method: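 CYP2C9 activity was measured with a P450-Glo proluciferin substrate. Enzyme–substrate mix was held with compound for 10 min at room temperature, then NADPH regeneration solution was added for 1 h at 37C. Luciferin product was read as luminescence.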
With `CCN(CC)CCOC(=O)C1(c2ccccc2)CCCC1` the “activity change, negative = inhibition” value was 19.4% [at 53 µM]. With `Cc1cc(C)c(S(=O)(=O)O)cc1N=Nc1cc(S(=O)(=O)O)c2ccccc2c1O` the Potency was 63.3 µM (active). `CC(=O)Nc1ccc(/C=N/NC(N)=S)cc1` was tested, and the “activity change, negative = inhibition” value was -17.3% [at 53 µM]. In the case of `CCOC(=S)SSC(=S)OCC`, the Potency is reported as 17.8 µM (active). In the case of `O=C(NS(=O)(=O)/C=C/c1cccs1)c1ccc(F)cc1Br`, the Potency is reported as 7.1 µM (active). For `N=C(N=C(N)N)N1CCOCC1`, the “activity change, negative = inhibition” value was -1.25% [at 53 µM]. In the case of `O=c1[nH]cnc2ccccc12`, the “activity change, negative = inhibition” value is reported as -24.8%. For `CCc1nn(C2CCCCC2)c2cc(C3(C#N)CCC(C(=O)O)CC3)ccc12` (configuration not stated), the Potency was 20 µM (active). `CC1=CC(=O)/C(=C(/C)O)C(=O)O1` was tested, and the Potency was 63.3 µM (active). In the case of `O=CNc1ccccc1`, the “activity change, negative = inhibition” value is reported as -8.16%. In the case of `CC(Cc1cccc(C(F)(F)F)c1)NCCOC(=O)c1ccccc1` (configuration not stated), the Potency is reported as 27.5 µM (active).

Each molecule was assayed against Cytochrome P450 1A2 (Homo sapiens) (UniProt P05177) (assay: Cytochrome P450 Family 1 Subfamily A Member 2 (CYP1A2) small molecule antagonists: luciferase reporter qHTS assay (AID 1671199; note: potency is the fitted concentration of half-maximal effect)). Conditions: P450-Glo CYP1A2 enzyme, luciferin luminescence, 1 h; series mostly up to 115 µM; activity change, negative = inhibition: at the top concentration.
Chain of Cytochrome P450 1A2 (Homo sapiens) (P05177 whole entry, looked up): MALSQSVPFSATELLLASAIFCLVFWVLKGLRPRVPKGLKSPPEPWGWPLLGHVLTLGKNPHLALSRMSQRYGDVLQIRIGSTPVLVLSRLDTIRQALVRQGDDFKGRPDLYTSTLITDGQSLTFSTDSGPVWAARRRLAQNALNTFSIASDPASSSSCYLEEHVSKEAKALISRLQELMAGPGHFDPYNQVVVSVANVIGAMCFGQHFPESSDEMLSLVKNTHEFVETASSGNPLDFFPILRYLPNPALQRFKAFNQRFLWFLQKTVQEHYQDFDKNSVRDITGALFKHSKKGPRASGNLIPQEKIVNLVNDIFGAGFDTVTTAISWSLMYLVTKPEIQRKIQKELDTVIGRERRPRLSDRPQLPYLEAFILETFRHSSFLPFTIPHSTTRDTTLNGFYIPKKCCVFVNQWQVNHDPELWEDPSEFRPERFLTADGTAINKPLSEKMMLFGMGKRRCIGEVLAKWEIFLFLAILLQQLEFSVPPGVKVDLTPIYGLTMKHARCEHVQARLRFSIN
Summary of the method: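 P450-Glo CYP1A2, 1536-well qHTS: enzyme/proluciferin substrate + cpd (DMSO), 10 min RT; NADPH regen, 1 h RT; detection reagent, 20 min; luminescence, RLU.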
With `CCCCOc1ccc(CC(=O)NO)cc1` the Potency was 15.5 µM (active). With `Nc1nc(CC(=O)O)cs1` the “activity change, negative = inhibition” value was -12.2%. `CC(=O)/C=C/C1C(C)=CCCC1(C)C` (configuration not stated) was tested, and the “activity change, negative = inhibition” value was -19.7%. For `c1ccc(-c2nc[nH]c2-c2ccccc2)cc1`, the Potency was 8.12 µM (active). `COc1ccc(OC)c(OC)c1` was tested, and the Potency was 39.9 µM (active). With `CC(=O)Nc1ccc(/C=N/NC(N)=S)cc1` the “activity change, negative = inhibition” value was -0.328% [at 53 µM]. `CC(=O)/C(C)=C/C1C(C)=CCCC1(C)C` (configuration not stated) was tested, and the Potency was 79.6 µM (active). `CNS(=O)(=O)Cc1ccc2[nH]cc(CCN(C)C)c2c1` was tested, and the “activity change, negative = inhibition” value was 0.128% [at 53 µM]. For `C[C@H](CCC(=O)O)[C@H]1CC[C@H]2[C@@H]3[C@H](O)C[C@@H]4C[C@H](O)CC[C@]4(C)[C@H]3CC[C@]12C`, the Potency was 31.8 µM (active). `O=C(NS(=O)(=O)/C=C/c1cccs1)c1ccc(F)cc1Br` was tested, and the “activity change, negative = inhibition” value was -14.1%. `CC(=O)SCc1ccco1` was tested, and the “activity change, negative = inhibition” value was -24%. With `CN(C)CCCNCCCN` the Potency was 35.4 µM (active). In the case of `CN(C(=O)CCCOc1ccc2[nH]c(=O)ccc2c1)C1CCCCC1`, the “activity change, negative = inhibition” value is reported as 1.03% [at 53 µM]. For `CC(=O)OC/C=C/c1ccccc1`, the Potency was 31.7 µM (active). In the case of `CCc1nn(C2CCCCC2)c2cc(C3(C#N)CCC(C(=O)O)CC3)ccc12` (configuration not stated), the “activity change, negative = inhibition” value is reported as -9.13%.

Each molecule was assayed against Voltage-gated inwardly rectifying potassium channel KCNH2 (Homo sapiens) (UniProt Q12809) (assay: Human Ether-a-go-go-Related Gene (hERG) channel small molecule antagonists: fluorescence cell-based qHTS assay (AID 1671200; note: potency is the fitted concentration of half-maximal effect;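 for activity change, negative = inhibition: hERG-expressing U2OS cells given a thallium stimulus after FluxOR II dye loading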)). Conditions: hERG-U2OS cells, FluxOR thallium flux fluorescence; series mostly up to 76.8 µM; activity change, negative = inhibition: at the top concentration.
Chain of Voltage-gated inwardly rectifying potassium channel KCNH2 (Homo sapiens) (Q12809 whole entry, looked up): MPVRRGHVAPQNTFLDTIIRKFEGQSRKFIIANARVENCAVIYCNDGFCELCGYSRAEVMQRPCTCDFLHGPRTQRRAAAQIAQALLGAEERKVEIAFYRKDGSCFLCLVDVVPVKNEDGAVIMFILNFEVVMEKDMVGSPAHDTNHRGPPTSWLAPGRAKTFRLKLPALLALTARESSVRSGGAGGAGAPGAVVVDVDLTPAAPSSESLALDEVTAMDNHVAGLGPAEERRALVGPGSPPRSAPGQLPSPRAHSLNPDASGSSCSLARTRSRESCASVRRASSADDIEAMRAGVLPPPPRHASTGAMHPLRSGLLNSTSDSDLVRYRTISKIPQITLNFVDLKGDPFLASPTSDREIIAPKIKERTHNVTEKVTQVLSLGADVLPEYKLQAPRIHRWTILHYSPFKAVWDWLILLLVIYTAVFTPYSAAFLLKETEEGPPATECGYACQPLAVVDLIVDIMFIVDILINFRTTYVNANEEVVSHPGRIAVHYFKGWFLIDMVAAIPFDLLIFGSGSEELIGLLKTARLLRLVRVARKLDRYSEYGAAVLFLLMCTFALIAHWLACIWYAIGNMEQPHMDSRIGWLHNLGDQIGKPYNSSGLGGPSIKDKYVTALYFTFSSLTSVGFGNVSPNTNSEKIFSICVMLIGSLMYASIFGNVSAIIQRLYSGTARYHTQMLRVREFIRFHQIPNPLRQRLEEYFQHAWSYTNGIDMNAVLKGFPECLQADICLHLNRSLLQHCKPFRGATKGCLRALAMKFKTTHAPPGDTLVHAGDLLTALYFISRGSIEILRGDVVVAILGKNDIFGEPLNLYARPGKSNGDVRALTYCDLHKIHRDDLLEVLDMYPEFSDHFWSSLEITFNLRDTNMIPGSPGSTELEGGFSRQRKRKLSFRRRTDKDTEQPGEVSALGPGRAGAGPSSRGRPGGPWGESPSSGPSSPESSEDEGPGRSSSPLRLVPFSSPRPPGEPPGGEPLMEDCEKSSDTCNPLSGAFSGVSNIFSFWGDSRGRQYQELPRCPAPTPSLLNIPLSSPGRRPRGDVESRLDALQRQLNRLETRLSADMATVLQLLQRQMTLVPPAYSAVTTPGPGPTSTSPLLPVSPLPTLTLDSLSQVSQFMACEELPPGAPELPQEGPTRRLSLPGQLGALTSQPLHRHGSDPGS
Summary of the method: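 Kinetic two-minute fluorescence traces, sampled at 1 s, were collected following thallium stimulus of U2OS cells (1000 per well) that had been cultured overnight at 37 C and loaded with FluxOR II.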
For `CCOC(=O)CC(=O)c1cc(F)c(Cl)nc1Cl`, the “activity change, negative = inhibition” value was 6.72%. `CCCCOc1ccc(CC(=O)NO)cc1` was tested, and the “activity change, negative = inhibition” value was 5.63% [at 35.3 µM]. With `CCN(CC)CCOC(=O)C1(c2ccccc2)CCCC1` the “activity change, negative = inhibition” value was -0.799% [at 35.3 µM]. For `CCC(=O)OC(C)(C)C1CC=C(C)CC1` (configuration not stated), the “activity change, negative = inhibition” value was -16.3%. In the case of `O=S1(=O)N=C(O)c2ccccc21`, the “activity change, negative = inhibition” value is reported as -0.142% [at 35.3 µM]. `CC(=O)/C=C/C1C(C)=CCCC1(C)C` (configuration not stated) was tested, and the “activity change, negative = inhibition” value was -8.25%. With `CN(C)C/C=C(/c1ccc(Br)cc1)c1cccnc1` the Potency was 13.4 µM (active). With `OCC1CC2CC1C1CCC(CO)C21` (configuration not stated) the “activity change, negative = inhibition” value was 0.498%. With `CCOc1nc2cccc(C(=O)O)c2n1Cc1ccc(-c2ccccc2-c2nn[nH]n2)cc1` the “activity change, negative = inhibition” value was 3.59% [at 35.3 µM]. `O=C(O)Cc1cc(I)c(Oc2ccc(O)c(I)c2)c(I)c1` was tested, and the “activity change, negative = inhibition” value was 21%. With `c1ccc(-c2nc[nH]c2-c2ccccc2)cc1` the “activity change, negative = inhibition” value was -5.14% [at 35.3 µM]. For `CCN(CCO)CCCC(C)Nc1ccnc2cc(Cl)ccc12` (configuration not stated), the activity change, negative = inhibition was 9.57% [at 6.97 µM]. In the case of `Cc1ccccn1`, the “activity change, negative = inhibition” value is reported as 19.8%. Molecule `NC[C@H]1O[C@H](O[C@H]2[C@H](O)[C@@H](O[C@H]3O[C@H](CO)[C@@H](O)[C@H](N)[C@H]3O)[C@H](N)C[C@@H]2N)[C@H](O)[C@@H](O)[C@@H]1O` has an activity change, negative = inhibition of 0.203% [at 6.97 µM]. With `CCOC(=S)SSC(=S)OCC` the “activity change, negative = inhibition” value was 3.98%. `Cc1cccc(C(C)(C)C)c1O` was tested, and the “activity change, negative = inhibition” value was 1.43%. `O=C(NS(=O)(=O)/C=C/c1cccs1)c1ccc(F)cc1Br` was tested, and the “activity change, negative = inhibition” value was 0.0183%. `N=C(N=C(N)N)N1CCOCC1` was tested, and the “activity change, negative = inhibition” value was -2.27% [at 35.3 µM]. In the case of `CN(C)CCCNCCCN`, the “activity change, negative = inhibition” value is reported as -8.04%. In the case of `CC(C)=CCCC(C)CC=O` (configuration not stated), the “activity change, negative = inhibition” value is reported as -2.4%. For `NCCCOCCOCCOCCCN`, the “activity change, negative = inhibition” value was -2.17%. In the case of `O=c1[nH]cnc2ccccc12`, the “activity change, negative = inhibition” value is reported as -2.79%. With `CN(C(=O)CCCOc1ccc2[nH]c(=O)ccc2c1)C1CCCCC1` the “activity change, negative = inhibition” value was -8.85% [at 35.3 µM]. With `CN(C)CCCOc1nn(Cc2ccccc2)c2ccccc12` the Potency was 4.25 µM (active). `CC(=O)OC/C=C/c1ccccc1` was tested, and the “activity change, negative = inhibition” value was -7.89%. With `CC1=CC(=O)/C(=C(/C)O)C(=O)O1` the “activity change, negative = inhibition” value was 2.29%. For `O=CNc1ccccc1`, the “activity change, negative = inhibition” value was -0.633%. For `CC(Cc1cccc(C(F)(F)F)c1)NCCOC(=O)c1ccccc1` (configuration not stated), the Potency was 8.49 µM (active).

The molecules below were run against Cytochrome P450 3A4 (Homo sapiens) (UniProt P08684) (assay: Cytochrome P450 Family 3 Subfamily A Member 4 (CYP3A4) small molecule antagonists: luciferase reporter qHTS assay (AID 1671201)). Conditions: P450-Glo CYP3A4 enzyme, luciferin luminescence, 1 h; series mostly up to 115 µM; activity change, negative = inhibition: at the top concentration.
Chain of Cytochrome P450 3A4 (Homo sapiens) (P08684 whole entry, looked up): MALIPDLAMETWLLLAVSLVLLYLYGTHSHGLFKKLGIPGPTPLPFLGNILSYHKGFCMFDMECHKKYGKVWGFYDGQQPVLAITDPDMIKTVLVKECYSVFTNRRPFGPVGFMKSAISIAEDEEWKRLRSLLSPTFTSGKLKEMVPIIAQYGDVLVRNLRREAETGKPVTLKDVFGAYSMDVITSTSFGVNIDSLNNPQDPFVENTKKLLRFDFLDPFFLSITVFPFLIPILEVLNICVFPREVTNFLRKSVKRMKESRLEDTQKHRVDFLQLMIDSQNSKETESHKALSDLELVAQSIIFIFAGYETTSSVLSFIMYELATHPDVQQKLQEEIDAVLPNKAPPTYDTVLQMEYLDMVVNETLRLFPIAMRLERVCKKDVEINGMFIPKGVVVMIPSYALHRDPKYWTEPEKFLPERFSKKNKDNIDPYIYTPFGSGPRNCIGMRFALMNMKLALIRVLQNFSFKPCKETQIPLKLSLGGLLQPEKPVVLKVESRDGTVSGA
Summary of the method: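 Proluciferin-to-luciferin conversion by CYP3A4, NADPH-regenerated, 1 h RT; luminescence read as RLU. Ketoconazole as control.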
`CCOC(=O)CC(=O)c1cc(F)c(Cl)nc1Cl` was tested, and the “activity change, negative = inhibition” value was 82.4%. With `CCCCOc1ccc(CC(=O)NO)cc1` the “activity change, negative = inhibition” value was -0.485% [at 52.9 µM]. In the case of `CNCC[C@@H](Oc1ccccc1C)c1ccccc1`, the “activity change, negative = inhibition” value is reported as -30.6% [at 52.9 µM]. For `CC(=O)/C=C/C1C(C)=CCCC1(C)C` (configuration not stated), the “activity change, negative = inhibition” value was 11.1%. With `Cc1cc(C)c(S(=O)(=O)O)cc1N=Nc1cc(S(=O)(=O)O)c2ccccc2c1O` the “activity change, negative = inhibition” value was 5.7%. For `OCC1CC2CC1C1CCC(CO)C21` (configuration not stated), the “activity change, negative = inhibition” value was -0.545%. `COc1ccc(OC)c(OC)c1` was tested, and the “activity change, negative = inhibition” value was -16.4%. In the case of `CC(=O)Nc1ccc(/C=N/NC(N)=S)cc1`, the “activity change, negative = inhibition” value is reported as -6.28% [at 52.9 µM]. `NC[C@H]1O[C@H](O[C@H]2[C@H](O)[C@@H](O[C@H]3O[C@H](CO)[C@@H](O)[C@H](N)[C@H]3O)[C@H](N)C[C@@H]2N)[C@H](O)[C@@H](O)[C@@H]1O` showed an activity change, negative = inhibition of 8.95% [at 10.5 µM]. With `CC(=O)/C(C)=C/C1C(C)=CCCC1(C)C` (configuration not stated) the “activity change, negative = inhibition” value was 1.37%. `CNS(=O)(=O)Cc1ccc2[nH]cc(CCN(C)C)c2c1` was tested, and the “activity change, negative = inhibition” value was 8.69% [at 52.9 µM]. In the case of `CCOC(=S)SSC(=S)OCC`, the “activity change, negative = inhibition” value is reported as 0.73%. With `C[C@H](CCC(=O)O)[C@H]1CC[C@H]2[C@@H]3[C@H](O)C[C@@H]4C[C@H](O)CC[C@]4(C)[C@H]3CC[C@]12C` the “activity change, negative = inhibition” value was -21.4%. With `O=C(NS(=O)(=O)/C=C/c1cccs1)c1ccc(F)cc1Br` the “activity change, negative = inhibition” value was 2.51%. In the case of `N=C(N=C(N)N)N1CCOCC1`, the “activity change, negative = inhibition” value is reported as 6.68% [at 52.9 µM]. `CN(C)CCCNCCCN` was tested, and the “activity change, negative = inhibition” value was -7.6%. In the case of `CCCCOc1cc(C(=O)OCCN(CC)CC)ccc1N`, the “activity change, negative = inhibition” value is reported as -15.5% [at 52.9 µM]. With `NCCCOCCOCCOCCCN` the “activity change, negative = inhibition” value was -32.7%. `O=c1[nH]cnc2ccccc12` was tested, and the “activity change, negative = inhibition” value was -3.63%. With `CC(=O)OC/C=C/c1ccccc1` the “activity change, negative = inhibition” value was -1.51%. `CCc1nn(C2CCCCC2)c2cc(C3(C#N)CCC(C(=O)O)CC3)ccc12` (configuration not stated) was tested, and the “activity change, negative = inhibition” value was 16.7%. For `CC1=CC(=O)/C(=C(/C)O)C(=O)O1`, the “activity change, negative = inhibition” value was -19.6%. In the case of `O=CNc1ccccc1`, the “activity change, negative = inhibition” value is reported as 2.49%.
